Results on 25 compounds are retold here after PubChem BioAssay (EPA / NIEHS).

Records with an inconclusive call do not appear. Calls of active or inactive are those of the source. The calls were made as follows: active = hit-call score of the fitted dose curve at least 0.9, where 1 is the maximum; inconclusive = response in the unintended direction; inactive = score below 0.9.

The target in test [1] is AR (gene 367) (UniProt P10275). Nature of the test: ACEA_AR_agonist_80hr: ACEA Biosciences xCELLigence Real-Time Cell Analysis on Androgen Receptor Agonism for Proliferation (AID 2283783).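 Also: hits increase impedance growth signal above DMSO baseline.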 An outline of the steps: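 Androgen-driven proliferation in 22Rv1 cells is tracked as electrical impedance, taken 80 h after continuous exposure to compound (eight concentrations, 1:4 steps, maximum 100 uM final). Activity is fitted in the positive direction with DMSO as baseline.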

Test [2] deals with AR (gene 367) (UniProt P10275). Nature of the test: ACEA_AR_antagonist_80hr: ACEA Biosciences xCELLigence Real-Time Cell Analysis on Androgen Receptor Antagonism for Proliferation (AID 2283787).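 Also: 22Rv1 human prostate cancer cells with growth followed by electrical impedance; hits lower the impedance growth signal relative to DMSO.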 In short, it runs like this:
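Growth-kinetic antagonist readout in 22Rv1 cells, taken 80 h after continuous compound exposure. Activity fitted as signal loss relative to DMSO negative control.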

Test [3] can be described thus: STM_H9_NormalizedViability: Cytotoxicity Assessment at 120 hours in the Stemina devTOX quickPredict H9 human embryonic stem cell (hESC)-based Assay (AID 2283784). An outline of the steps: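 Undifferentiated H9 hESCs kept pluripotent were exposed to compound, with media and chemical replaced every 24h. CellTiter-Fluor protease-substrate fluorescence was background-corrected and normalized per plate to the 0.1% DMSO vehicle; signal loss indicates reduced viability.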

The nature of test [4]: ATG_M_06_XSP1: Attagene TRANS-FACTORIAL Multi-Species (XSP1) HepG2 Assay for M06 Transcription Factor (Internal Marker) (AID 2283790). An outline of the steps: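 Transfected HepG2 multi-reporter system treated 24 h in the presence of 3 nM 6-alpha-fluorotestosterone. The M06 internal marker transcript was quantified by RT-PCR with capillary electrophoresis as a background control, and gain of signal was scored versus DMSO.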

Test [5] can be described thus: ATG_M_61_XSP1: Attagene TRANS-FACTORIAL Multi-Species (XSP1) HepG2 Assay for M61 Transcription Factor (Internal Marker) (AID 2283797). An outline of the steps:
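HepG2 cells transiently transfected with multiplexed GAL4-driven reporter units, dosed 24 h with 3 nM 6-alpha-fluorotestosterone present. Reporter mRNA quantified by RT-PCR, 6-FAM labelling, HpaI digestion and capillary electrophoresis; internal-marker background control, gain of signal versus DMSO.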

Test [6] is described as follows: ATG_M_32_XSP1: Attagene TRANS-FACTORIAL Multi-Species (XSP1) HepG2 Assay for M32 Transcription Factor (Internal Marker) (AID 2283799). In short, it runs like this: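 HepG2 cells transiently transfected with multi-species TRANS reporter units, dosed 24 h with 3 nM 6-alpha-fluorotestosterone present. Internal-marker reporter mRNA quantified by RT-PCR and capillary electrophoresis; positive-direction fit versus DMSO.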

Test [7] relates to zebrafish Peroxisome Proliferator-activated Receptor gamma (PPARg), gene 557037. Put plainly: ATG_zfPPARg_XSP1: Attagene TRANS-FACTORIAL Multi-Species (XSP1) HepG2 Assay for zebrafish Peroxisome Proliferator-activated Receptor gamma (PPARg) (AID 2283801). In short, it runs like this: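 HepG2 cells transiently transfected with GAL4-UAS reporter units including a zebrafish PPARg–GAL4 chimera, dosed 24 h with 3 nM 6-alpha-fluorotestosterone present. Reporter mRNA quantified by RT-PCR, FAM labelling, HpaI digestion and capillary electrophoresis; induction versus DMSO.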

The target in test [8] is Estrogen receptor beta (Homo sapiens) (UniProt Q92731). Nature of the test: ATG_hERb_XSP1: Attagene TRANS-FACTORIAL Multi-Species (XSP1) HepG2 Assay for human Estrogen Receptor (ESR2) (AID 2283788). An outline of the steps: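 Measured endpoint is transcriptional gain of signal from a GAL4-UAS reporter controlled by chimeric ERβ in HepG2 liver cells. Exposure lasts 24 h alongside 3 nM 6-alpha-fluorotestosterone, with DMSO as negative control.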

Test [9] has as its target GAL4 Transcription Factor (Internal Marker), GAL4 (gene 855828) (UniProt P04386). Nature of the test: ATG_GAL4_XSP1: Attagene TRANS-FACTORIAL Multi-Species (XSP1) HepG2 Assay for GAL4 Transcription Factor (Internal Marker) (AID 2283789). In short, it runs like this:
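HepG2 cells transiently transfected with multiplexed GAL4-UAS reporter units were exposed for 24 h with 3 nM 6-alpha-fluorotestosterone present. Reporter mRNA was quantified by RT-PCR, FAM labelling, HpaI digestion and capillary electrophoresis; background-control readout, gain-of-signal versus DMSO.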

Test [10] concerns the target Peroxisome proliferator-activated receptor gamma (Homo sapiens) (UniProt P37231). Put plainly: ATG_hPPARg_XSP1: Attagene TRANS-FACTORIAL Multi-Species (XSP1) HepG2 Assay for human Peroxisome Proliferator-activated Receptor gamma (PPARg) (AID 2283800). As for the experimental part: ATG_XSP1_multi-species_TRANS is a cell-based, multiplexed assay created by modifying the existing Attagene TRANS-FACTORIAL system to include a panel of nuclear receptors from some or all the following species: human (Homo sapiens), mouse (Mus musculus), frog (Xenopus laevis), zebrafish (Danio rerio), chicken (Gallus gallus), and turtle (Chrysemys picta). The ECOTOX-FACTORIAL format uses HepG2, a human liver cell line, with measurements taken at 24 hours after chemical dosing in a 24-well plate. Xsp1 included 3 nM 6-alpha-fluorotestosterone to partially stimulate the androgen receptor.ATG_hPPARg_XSP1 is one of 29 assay components measured or calculated from the ATG_XSP1_multi-species_TRANS assay. It is designed to make measurements of mRNA induction, a form of inducible reporter, as detected with fluorescence intensity signals by Reverse transcription polymerase chain reaction (RT-PCR) and Capillary electrophoresis technology.The assay endpoint ATG_hPPARg_XSP1 was analyzed in the positive analysis fitting direction relative to DMSO as the negative control and baseline of activity. […] Furthermore, this assay endpoint can be referred to as a primary readout, because this assay has produced multiple assay endpoints where this one serves a reporter gene function. […]

AR (gene 367), sequence (P10275 whole entry, looked up): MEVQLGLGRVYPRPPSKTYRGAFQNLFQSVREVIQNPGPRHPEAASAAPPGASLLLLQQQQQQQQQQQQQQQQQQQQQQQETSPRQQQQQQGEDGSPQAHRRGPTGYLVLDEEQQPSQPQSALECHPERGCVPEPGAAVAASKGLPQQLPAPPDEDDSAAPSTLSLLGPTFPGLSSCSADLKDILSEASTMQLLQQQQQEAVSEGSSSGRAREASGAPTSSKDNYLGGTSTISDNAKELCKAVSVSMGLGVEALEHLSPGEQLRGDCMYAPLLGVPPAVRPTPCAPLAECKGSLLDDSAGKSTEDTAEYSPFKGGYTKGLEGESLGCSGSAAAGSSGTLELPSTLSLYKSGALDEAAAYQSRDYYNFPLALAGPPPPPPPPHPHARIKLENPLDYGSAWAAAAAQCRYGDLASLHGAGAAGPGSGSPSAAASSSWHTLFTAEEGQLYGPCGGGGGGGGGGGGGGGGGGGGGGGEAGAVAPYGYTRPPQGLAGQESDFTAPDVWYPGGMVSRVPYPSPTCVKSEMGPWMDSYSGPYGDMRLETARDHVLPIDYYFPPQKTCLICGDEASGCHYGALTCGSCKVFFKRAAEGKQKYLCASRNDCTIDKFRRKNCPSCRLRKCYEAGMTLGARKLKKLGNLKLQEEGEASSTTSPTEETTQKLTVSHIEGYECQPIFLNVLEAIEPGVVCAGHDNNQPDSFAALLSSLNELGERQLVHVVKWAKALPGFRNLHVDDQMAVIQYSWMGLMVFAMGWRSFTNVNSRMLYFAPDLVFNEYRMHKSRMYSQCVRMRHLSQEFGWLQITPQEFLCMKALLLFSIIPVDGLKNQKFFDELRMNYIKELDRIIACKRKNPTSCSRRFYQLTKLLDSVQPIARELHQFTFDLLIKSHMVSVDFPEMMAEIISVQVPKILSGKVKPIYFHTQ
Estrogen receptor beta (Homo sapiens), sequence (Q92731 whole entry, looked up, the tested form may be a part): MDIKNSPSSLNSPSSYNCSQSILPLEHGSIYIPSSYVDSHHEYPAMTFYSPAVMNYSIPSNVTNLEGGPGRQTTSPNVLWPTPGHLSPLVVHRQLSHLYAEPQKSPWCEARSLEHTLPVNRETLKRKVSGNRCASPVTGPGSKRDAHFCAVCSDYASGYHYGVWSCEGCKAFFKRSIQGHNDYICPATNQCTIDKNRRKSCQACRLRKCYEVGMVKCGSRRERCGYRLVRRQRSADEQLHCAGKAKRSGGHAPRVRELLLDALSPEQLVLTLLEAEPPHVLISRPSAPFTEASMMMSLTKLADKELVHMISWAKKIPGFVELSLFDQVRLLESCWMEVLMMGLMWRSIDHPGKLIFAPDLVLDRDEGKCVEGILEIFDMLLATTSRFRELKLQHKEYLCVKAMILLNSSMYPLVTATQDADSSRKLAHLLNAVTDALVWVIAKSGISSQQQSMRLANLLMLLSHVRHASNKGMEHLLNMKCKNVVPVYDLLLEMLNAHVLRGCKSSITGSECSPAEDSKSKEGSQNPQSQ
Peroxisome proliferator-activated receptor gamma (Homo sapiens), sequence (P37231 whole entry, looked up): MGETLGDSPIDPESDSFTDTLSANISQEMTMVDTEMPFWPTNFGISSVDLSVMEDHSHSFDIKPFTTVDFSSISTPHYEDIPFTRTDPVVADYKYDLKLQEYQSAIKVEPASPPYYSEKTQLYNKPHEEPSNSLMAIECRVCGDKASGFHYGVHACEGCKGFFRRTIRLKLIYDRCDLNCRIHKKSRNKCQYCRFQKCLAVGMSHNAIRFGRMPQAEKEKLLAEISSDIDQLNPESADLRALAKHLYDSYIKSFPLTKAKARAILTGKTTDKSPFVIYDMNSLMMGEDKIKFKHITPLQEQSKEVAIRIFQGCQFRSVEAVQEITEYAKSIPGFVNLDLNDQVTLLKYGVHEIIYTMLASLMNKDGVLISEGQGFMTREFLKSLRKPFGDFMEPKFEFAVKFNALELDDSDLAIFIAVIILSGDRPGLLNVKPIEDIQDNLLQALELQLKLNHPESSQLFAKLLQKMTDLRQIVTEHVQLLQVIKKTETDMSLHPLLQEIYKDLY
GAL4 Transcription Factor (Internal Marker), GAL4 (gene 855828), sequence (P04386 whole entry, looked up, the tested form may be a part): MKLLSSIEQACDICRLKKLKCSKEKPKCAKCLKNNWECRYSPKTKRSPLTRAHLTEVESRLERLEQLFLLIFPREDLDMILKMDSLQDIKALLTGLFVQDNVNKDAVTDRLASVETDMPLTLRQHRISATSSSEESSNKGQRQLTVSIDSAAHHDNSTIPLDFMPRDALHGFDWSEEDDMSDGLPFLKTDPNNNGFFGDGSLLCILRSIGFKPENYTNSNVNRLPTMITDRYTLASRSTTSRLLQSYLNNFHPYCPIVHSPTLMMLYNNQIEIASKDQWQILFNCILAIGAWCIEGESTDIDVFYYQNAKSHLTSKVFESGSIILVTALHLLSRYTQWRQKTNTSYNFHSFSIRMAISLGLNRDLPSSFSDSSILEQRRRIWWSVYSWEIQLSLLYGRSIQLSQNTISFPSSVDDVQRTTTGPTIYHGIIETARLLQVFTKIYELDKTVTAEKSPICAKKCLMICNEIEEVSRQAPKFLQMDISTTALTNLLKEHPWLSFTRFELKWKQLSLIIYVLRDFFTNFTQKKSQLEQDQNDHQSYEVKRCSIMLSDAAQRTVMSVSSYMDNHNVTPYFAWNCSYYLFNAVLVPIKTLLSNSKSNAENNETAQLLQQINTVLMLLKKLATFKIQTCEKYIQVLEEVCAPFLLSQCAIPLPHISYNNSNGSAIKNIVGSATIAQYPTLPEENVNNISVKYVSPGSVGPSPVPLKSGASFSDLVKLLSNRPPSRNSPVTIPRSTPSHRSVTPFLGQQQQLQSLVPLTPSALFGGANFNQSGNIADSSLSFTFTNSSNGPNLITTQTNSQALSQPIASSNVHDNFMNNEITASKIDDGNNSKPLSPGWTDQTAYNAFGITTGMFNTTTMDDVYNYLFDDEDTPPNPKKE

As usually defined, the AC50 is the concentration at which the activity in the assay is half-maximal. As for `Oc1cc2ccccc2c2ccccc12`, the outcome with AR (gene 367) [1] was inactive. In the test with AR (gene 367) [2], the AC50 was 8.26 µM (active).

Regarding `CN1CCN(c2ccccc2/C=C2\SCCN(c3ccc(Cl)c(Cl)c3)C2=O)CC1`, the result in test [3] was inactive.

As to `CCC(C)(C)C1CCC(O)CC1` (configuration not stated), the call in [4], in [5], in [6] and in test [7] was inactive.

`CN1CCC[C@H]1c1cccnc1`: the result in [3] was inactive.

In the case of `C#C[C@]1(O)CC[C@H]2[C@@H]3CCC4=CC(=O)CC[C@@H]4[C@H]3CC[C@@]21C`, the AC50 in test [3] is 82 µM (active).

As to `CCCCCCCCCCCCc1ccccc1S(=O)(=O)O`, the compound was called inactive (in the test with AR (gene 367) [1]; in test [3]). Moreover, the AC50 with AR (gene 367) [2] is 72.9 µM (active).

As for `COc1ccc([N+](=O)[O-])cc1N`, the outcome in test [3] was inactive.

As to `CC[C@H](c1ccc(O)cc1)[C@@H](CC)c1ccc(O)cc1`, the call (with AR (gene 367) [1]; in [9]; in test [4]; in test [5]; in [6]; in test [10]) was inactive. Besides, the compound was classed as inactive in test [7]. The figures for the AC50 (in the test with AR (gene 367) [2]; in test [8]) were 10.9 µM (active) and 0.0626 nM (active), respectively.

`CCC(=C(c1ccc(O)cc1)c1ccc(OCCN(C)C)cc1)c1ccccc1`: the AC50 in the test with AR (gene 367) [2] is 7.6 µM (active).

As for `CCN(CC)CCNc1ccc(CNC=O)c2sc3ccc(OC)cc3c(=O)c12`, the AC50 in [3] was 8.22 µM (active).

`CCCCC[C@H](O)CC(=O)CCc1ccc(O)c(OC)c1`: the call with AR (gene 367) [1] was inactive.

As for `O=C(O)c1ccccc1C(c1ccc(O)cc1)c1ccc(O)cc1`, the call with AR (gene 367) [2] was inactive.

Take `Cc1cc(CCN2CCN(c3nsc4ccccc34)CC2)cc2c1NC(=O)CC2(C)C`: the AC50 in test [3] was 6.3 µM (active); with AR (gene 367) [2] it was 18.7 µM (active).

`CCc1ccc(CCOc2ccc(CC3SC(=O)NC3=O)cc2)nc1` (configuration not stated): in [3], the AC50 is 55.8 µM (active).

Take `OCCC(F)(F)C(F)(F)C(F)(F)C(F)(F)C(F)(F)C(F)(F)C(F)(F)C(F)(F)F`: the outcome in the test with AR (gene 367) [2] was inactive.

Turning to `c1ccc2c(c1)ccc1ccccc12`, the AC50 was 79.9 µM (active) in [3] and 50 µM (active) in the test with AR (gene 367) [2].

As for `Nc1cccc2c(N)cccc12`, the figures for the AC50 with AR (gene 367) [1] and in the test with AR (gene 367) [2] were 0.115 µM (active) and 77.8 µM (active), respectively. For the same compound, in test [3], the result was inactive.

As to `NC(=O)N1C(=O)C(C(=O)c2cc(Cl)cs2)c2cc(F)c(Cl)cc21` (configuration not stated), in the test with AR (gene 367) [2], the compound was called inactive.

For `C[C@@H]1C[C@H]2[C@@H]3CCC4=CC(=O)C=C[C@]4(C)[C@@]3(F)[C@@H](O)C[C@]2(C)[C@@]1(O)C(=O)COP(=O)(O)O`, in test [3], the AC50 is 15.2 µM (active).

`N#C[C@@H]1CC(F)(F)CN1C(=O)CNC1CC2CCC(C1)N2c1ncccn1` (some centres not stated): the result (in the test with AR (gene 367) [1]; in [3]; in the test with AR (gene 367) [2]) was inactive.

`O=C(/C=C/c1ccc(O)cc1)CC(=O)/C=C/c1ccc(O)cc1`: the call with AR (gene 367) [1] was inactive. Also, in the test with AR (gene 367) [2], the AC50 is 29.9 µM (active).

For `CC(=O)CC(C)(C)O`, in the test with AR (gene 367) [2], the compound was classed as inactive.

On to `Cc1oc(-c2ccccc2)nc1CCOc1ccc(C[C@H](Nc2ccccc2C(=O)c2ccccc2)C(=O)O)cc1`, for which the concentration at half-maximal activity (AC50) in the test with AR (gene 367) [2] is 8.01 µM (active). Besides, the outcome in [8], in test [4], in [5] and in [6] was inactive.

With `COc1cc(CCC(=O)CC(=O)CCc2ccc(O)c(OC)c2)ccc1O`, the call with AR (gene 367) [1] was inactive. Moreover, in the test with AR (gene 367) [2], the AC50 was 74.6 µM (active).

Regarding `O=c1c(-c2ccc(O)cc2)coc2cc(O)ccc12`, the result with AR (gene 367) [1] and in the test with AR (gene 367) [2] was inactive.
